Reference: publication PMC12136788
Whole data set: some 5,800 sequences, median “enrichment r” near 0.54, cut for the highest 2% near 16. What follows is part of a selection rich in the highest values, with near analogues and random picks from the rest.

B1: ENSG00000069329:stop:overlap|stop_codon|ENSG00000069329|stop_codon|NA|stop_codon (ssRNA)
RNA: GGGAGUUCUACAGUCCGACGAUCUGGAGAAGGGGCCCCACAGACCGUUCGGGAUUAAGACCAGCCCGAUUUGGCCUGCGGGAUAGGGGACAGCAGGAGGAAGGCCGCGGGCAGGCUGAUCCGGGCCGGGGUGGGCGGCGGCUCCAACAGAGGAUUGAGCAUCA
B2: chr16:58599380:58599482:-|5pUTR|ENSG00000125107|unk|total|mutant (ssRNA)
RNA: GGGAGUUCUACAGUCCGACGAUCCAGAACAGAGUAAGACCCCUGGUAAAGAAGAACUGAAGAUAUUAUACAGAUACCAGAUACCGCCUAAUUACAAAGAAAGCAUUAACCUGCCUCUGAGGUGACUAAAGGGGAAUAAUGGUGCAACAGAGGAUUGAGCAUCA
B3: chr11:113276125:113276317:+|3pUTR|ENSG00000149294|msi1|FALSE|unique (ssRNA)
RNA: GGGAGUUCUACAGUCCGACGAUCGUCCGUGUAAAAUAGCUGCCUUUUAUUUUUUAAGGUAACAAAUACCACCUAGAGGUAGGUAGGAUCAUCCCACGCUUGCUUUAGCACAGGACAACUUUACAAAACAUGAUUGUUUACAGCCAACAGAGGAUUGAGCAUCA
B4: chr14:53038166:53038268:-|3pUTR|ENSG00000100523|unk|total|mutant (ssRNA)
RNA: GGGAGUUCUACAGUCCGACGAUCGAGCUUUUGGCAGAGUCUUCGGGGUUUUCCCGGUAUAAAAUCAUAUCAGCGAAGAGAGCCCGUUUGAUUUCUUUUCCCAGUUGGAUGCCUUUUAUUUAUUUCUCUUGCCUGAUUGCUCUACAACAGAGGAUUGAGCAUCA
B5: chr2:39051162:39051270:-|CDS|ENSG00000115904|unk|total|mutant (ssRNA)
RNA: GGGAGUUCUACAGUCCGACGAUCAAAUAUAUUCCGUCGCACCGCCGAUAUACAUGAACUCCGUGUAAAGUUACUGGGCCAUACCGAAGAUACAGCCGAAAUGACAGAUGAAGGCAGUCCCCAUCCACCCGCCGGAAGCUGCUUCAACAGAGGAUUGAGCAUCA
B6: chr9:96818597:96818698:-|CDS|ENSG00000196597|unk|FALSE|unique (ssRNA)
RNA: GGGAGUUCUACAGUCCGACGAUCGGAGAAACCAUUCGAAUGUCAUGAAUGUGGGAAAUCUUUUAACUAUAAGUCAAUCCUCAUAGUGCAUCAGAGAACUCACACAGGGGAGAAACCUUUUGAAUGUAAUGAAUGCGGGAAAUCCAACAGAGGAUUGAGCAUCA
B7: chr10:128104542:128104643:-|CDS|ENSG00000148773|msi1|total|mutant (ssRNA)
RNA: GGGAGUUCUACAGUCCGACGAUCAAGUGAUGAGAAAAAUAUCAACACAUUUGUGGAAACUCCAGUGCAGAAACUGGACCUGCCCGGAAAUUUACCUGGCAGCAAGAGACAGCCACAGACUCCUAAGGAAAAGGCUGAGGCUCUCAACAGAGGAUUGAGCAUCA
B8: chr4:138167974:138168075:-|3pUTR|ENSG00000151012|msi1|total|mutant (ssRNA)
RNA: GGGAGUUCUACAGUCCGACGAUCCACAAAAUCUGCAUUGUCCAUGUGAGUAAAGUAAAAUAAUUCCUGUUAUUUUUUUCUGUCCGAAAUAAGUAUGGAGGAUAUGUUUUUAAAAAUUUAUGAGUUAAUUGAAAUAUCCAUAUACAACAGAGGAUUGAGCAUCA
B9: chr5:38481646:38481747:-|CDS|ENSG00000113594|unk|total|mutant (ssRNA)
RNA: GGGAGUUCUACAGUCCGACGAUCCAGACCUCAGGCCAAUGUAAAUACAUGGAAUUCCGUGUCUCCAGACUCUCCCCGAUCCACCGACAGCAACAGUGAGAUUGUCUCAUUUGGAAGUCCAUGCUCCAUUAAUUCCCGACAAUUCAACAGAGGAUUGAGCAUCA
B10: chr13:69700593:69701701:-|three_prime_utr|ENSG00000150361|control|control|control (ssRNA)
RNA: GGGAGUUCUACAGUCCGACGAUCUUGAAUGGCAAGAAUGAGAACUUCCAGAGAUGAAAACUCUUCAAGAACAAGGAUCUCUGUAGCGUUACCUACUGAUGUUGAAAGAGUUAGUAGAUCAAACAGAAUAGUAGGAAACAAGAACAACAGAGGAUUGAGCAUCA
B11: ENSG00000198589:be:win_251|CDS|ENSG00000198589|bound_else_gene|NA|bound_elsewhere_windowed (ssRNA)
RNA: GGGAGUUCUACAGUCCGACGAUCUCAUUAUCCAAGAAGGUGAGAGUAUUAACUGCAUGGUGGACCUACUGGAAAAAUGUGACAUUACGUGCCAAGCAGAAGUCUGGAGCAUGUUUACAGCCAUUCUGAAGAAAAGCAUACGGACAACAGAGGAUUGAGCAUCA
B12: chr11:27368498:27368690:-|CDS|ENSG00000205213|msi1|FALSE|unique (ssRNA)
RNA: GGGAGUUCUACAGUCCGACGAUCACCCCUUUGUUUGCCAUUUCCUACAGGUGAAACGCCAUCAUUAGGAUUCACUGUAACGUUAGUGCUAUUAAACUCACUAGCAUUUUUAUUAAUGGCCGUUAUCUACACUAAACUAUACUGCAACAGAGGAUUGAGCAUCA
B13: chr7:123692404:123692516:-|CDS|ENSG00000106299|unk|FALSE|unique (ssRNA)
RNA: GGGAGUUCUACAGUCCGACGAUCCCUGCCUUCUGAUGGGGACCAUCAGGUUCCAACUACUGCAGGAAACAAAGCAGCUCUUUUAGAUCAAAUUAGAGAGGGUGCUCAGCUAAAAAAAGUGGAGCAGAACAGUCGGCCAGUGUCCAACAGAGGAUUGAGCAUCA
B14: chr5:139396562:139396955:-|CDS|ENSG00000170469|control|control|control (ssRNA)
RNA: GGGAGUUCUACAGUCCGACGAUCAGGGGUCCACAAGGUGGGGGCUUGUAGCCUAGGGGAGGAGCUGGGUCUUUGUUGUCUGGUAGGCACCACCGCUUCCUUUGGGUAUUUAAUCCCUUCCUAUAUAAACAGCCCUGGUUACCCCAACAGAGGAUUGAGCAUCA

These binders were tested against MSI1 full-length (mouse, UniProt Q61474 1-362) (assay: nsRBNS (natural sequence RNA bind-n-seq); RBNS binding buffer (assumed for nsRBNS): 25 mM Tris pH 7.5, 150 mM KCl, 3 mM MgCl2, 0.01% Triton X-100, 500 ug/ml BSA, 20 U/ml SUPERase-In, 4 C; UNK is unkempt and MSI1 is Musashi-1; names of the RNAs are library labels; protein concentration not given here; high values mean tight binding).
Sequence of MSI1 full-length (Q61474 whole entry): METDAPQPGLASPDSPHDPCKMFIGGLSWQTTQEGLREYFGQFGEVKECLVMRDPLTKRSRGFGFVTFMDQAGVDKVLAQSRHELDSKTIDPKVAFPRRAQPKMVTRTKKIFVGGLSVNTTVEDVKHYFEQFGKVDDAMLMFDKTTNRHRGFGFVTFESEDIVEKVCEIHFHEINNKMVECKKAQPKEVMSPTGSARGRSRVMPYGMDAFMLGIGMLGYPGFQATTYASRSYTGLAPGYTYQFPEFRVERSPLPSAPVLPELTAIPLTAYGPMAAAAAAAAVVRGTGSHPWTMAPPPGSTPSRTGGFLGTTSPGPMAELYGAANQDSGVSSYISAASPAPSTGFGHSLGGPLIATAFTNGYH

Binder	binding signal
B1	0.367 enrichment R
B2	0.791 enrichment R
B3	0.716 enrichment R
B4	0.36 enrichment R
B5	0.566 enrichment R
B6	0.426 enrichment R
B7	0.365 enrichment R
B8	0.651 enrichment R
B9	0.459 enrichment R
B10	4.13 enrichment R
B11	0.303 enrichment R
B12	1.09 enrichment R
B13	0.703 enrichment R
B14	1.74 enrichment R
